# Pyk2 oligo antag – antagonists of human Pyk2 oligomerization. Q14289. Q293 cells, Pyk2 FERM NanoBiT luminescence; active compounds read low. z-score (the deposit names both 25 µM and 10 µM). 99,000 compounds, 0.83% hits. AID 1347419;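 active = Z-score of -3 or lower, scaled per plate to the spread of control and sample wells; inactive = z-score above -3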;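 also: negative z-score means lost luminescence so less FERM oligomerization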
# CYP2C9 act – CYP2C9 (human) activation | activation factor at 5 µM | P11712 | recombinant CYP2C9, luciferin-H conversion, luminescence; active compounds read high; factor 1 = untreated enzyme, 0 = blocked | AID 1024 | 96,000 compounds, 1.4% hits;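 active = activation factor of 2 or more for CYP2C9 at a 5 µM dose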;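 also: 0 = sulfaphenazole-blocked wells and 1 = vehicle-only wells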
# CYP2C19 inhib – inhibitors of human CYP2C19; CYP2C19 Supersomes, luciferin-H EGE luminescence, 30 min; inhibition, % at 5 µM; 96,000 compounds, 21% hits;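 active = CYP2C19 inhibition above a set limit at 5 µM in the primary screen, cut at about 50% in these data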;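 also: plate controls were negative control wells for no effect and 2.5 mM tranylcypromine positive control for full effect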
# Target sequence (P33261 whole entry, looked up): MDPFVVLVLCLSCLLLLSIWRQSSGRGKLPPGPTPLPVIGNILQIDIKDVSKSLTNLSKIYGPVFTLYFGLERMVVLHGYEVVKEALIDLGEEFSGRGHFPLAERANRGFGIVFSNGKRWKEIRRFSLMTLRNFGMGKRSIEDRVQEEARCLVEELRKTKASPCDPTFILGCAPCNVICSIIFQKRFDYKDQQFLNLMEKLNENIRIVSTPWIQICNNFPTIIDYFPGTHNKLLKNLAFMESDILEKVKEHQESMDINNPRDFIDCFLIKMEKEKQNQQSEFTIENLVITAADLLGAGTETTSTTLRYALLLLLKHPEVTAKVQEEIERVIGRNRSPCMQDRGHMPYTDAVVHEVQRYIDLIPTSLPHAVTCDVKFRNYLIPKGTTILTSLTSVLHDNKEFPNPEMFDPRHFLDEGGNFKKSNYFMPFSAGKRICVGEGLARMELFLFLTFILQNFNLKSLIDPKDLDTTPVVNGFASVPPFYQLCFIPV
# CYP2C19 activ – activators of human cytochrome P450 2C19. recombinant CYP2C19, luciferin-H EGE luminescence; active compounds read high; 0 = fully inhibited enzyme, 1 = untreated enzyme. activation factor at 5 µM. P33261. AID 1025. 96,000 tested, under 10 active;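 active = activation factor of at least 2 at 5 µM in the primary screen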;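 also: 0 = wells with 2.5 mM tranylcypromine and 1 = vehicle-only wells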
# CYP2C9 inhib – blocks human cytochrome P450 2C9. P11712. CYP2C9 Supersomes, luciferin-H conversion, luminescence. inhibition, % at 5 µM. 96,000 compounds, 20% hits. AID 777;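 active = blocking of liver enzyme CYP2C9 beyond about 50% at 5 µM, limit read from the data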
# The depositor's hits bear a star; nt = not tested or not shown. Most compounds without a hit are left out; they make up all but 28% or so of the library.
SMILES,Pyk2 oligo antag,CYP2C9 act,CYP2C19 inhib,CYP2C19 activ,CYP2C9 inhib
Cc1ccc(-c2noc(CNCCCN(C)C)n2)cc1,0.07,0.9,10.2,0.9,10.1
CC(Oc1cc(-c2ccccc2)cc2ccccc12)C(=O)N1CCOCC1 (stereo not drawn),-2.78,0.6,43.2,0.6,35.2
CCc1ccc2c(COC(=O)c3n[nH]c4ccccc34)cc(=O)oc2c1,-0.77,0.2,57.9*,0.4,80.6*
O=S(=O)(Cc1ccccc1)N1CCc2ccccc21,nt,0.7,68.9*,0.3,34.6
COc1ccc(OC)c(CCNC(=O)CS(=O)(=O)Cc2nc(-c3ccccc3C)oc2C)c1,1.3,0.5,65.7*,0.3,49.9
CCOC(=O)c1sc(C)c2c1NC(c1ccc(Cl)cc1)NC2=O (stereo not drawn),-0.28,0.5,11.9,0.9,53.3*
C=CCN(C(=O)CNS(=O)(=O)c1ccccc1)C(C(=O)NCCOC)c1ccncc1 (stereo not drawn),-0.71,0.9,6.2,0.9,6.6
Cc1cc(NC(=O)CCCC(=O)Nc2ccc(F)cc2)no1,-0.03,0.6,46.5,0.5,37.0
COc1ccc(C2CC(c3ccccc3)Nc3nc(NC(=O)c4ccco4)nn32)cc1 (stereo not drawn),-3.7*,0.8,16.9,0.8,24.3
Cc1cc(C)n(S(=O)(=O)/C=C/c2ccccc2)n1,0.45,1.2,73.9*,0.3,-24.5
Cc1ccc(S(=O)(=O)C(C#N)c2nc3ccccc3nc2N2CCCC2)cc1 (stereo not drawn),-1.11,0.5,87.4*,0.1,54.6*
CC1Cc2nc(SCC(=O)N3CCc4ccccc43)n(C)c(=O)c2S1 (stereo not drawn),-0.33,0.1,26.5,0.7,93.1*
N#Cc1cnc2sc3ccccc3n2c1=N,0.1,0.1,19.3,0.8,89.0*
CCOC(=O)C1(C(F)(F)F)N=C(c2cccnc2)OC(N2CCOCC2)=N1 (stereo not drawn),-0.28,0.9,-5.3,1.1,10.0
CCOC(=O)N1CCC(n2c(SCC(=O)NCCC3=CCCCC3)nc3ccccc3c2=O)CC1,-1.06,0.3,58.3*,0.4,67.5*
COc1cc(/C=C2/C(=N)N3C=CSC3=NC2=O)ccc1OCCCOc1ccccc1C,0.03,0.2,8.1,0.9,76.4*
O=C(CCl)Nc1cccn2ncnc12,-0.06,1.3,-5.5,1.1,-32.7
Cc1cc(Nc2ccc(F)cc2C)n2nc(C)nc2n1,nt,1.1,-18.9,1.2,-12.6
Cn1nc(Oc2nc(N3CCOCC3)nc(N3CCOCC3)n2)ccc1=O,-0.01,1.1,-5.2,1.1,-6.1
CCOC(=O)N1CCC(NC(=O)CN(C)S(=O)(=O)c2cc3c(cc2Cl)NC(=O)CO3)CC1,-0.78,0.4,-3.9,1,56.4*
CCn1c(N)c(C(=O)NCC2CCCO2)sc1=S (stereo not drawn),-0.28,0.9,9.8,0.9,8.1
Cc1noc(/C=C/N(C)C)c1S(=O)(=O)N1CCCC(C(=O)N2CCCCC2)C1 (stereo not drawn),nt,0.4,3.1,1,57.7*
c1ccc(COc2ccc(OCCn3cncn3)cc2)cc1,0.38,0,91.5*,0.1,95.9*
O=C(CSc1nnc(Cc2ccccc2)o1)Nc1ccc(Br)cn1,1.47,1,32.9,0.7,-1.2
Cc1nc(N)c(C#N)c(-c2cccnc2)c1C,-1.19,2*,3.3,1,-96.3
SMILES,Pyk2 oligo antag,CYP2C9 act,CYP2C19 inhib,CYP2C19 activ,CYP2C9 inhib
N#Cc1c(-c2ccccc2)ccnc1Oc1ccccc1,-1.07,0.8,52.6*,0.5,23.5
COc1ccc(C2=CC(c3c(C)nn(-c4ccccc4)c3Cl)n3nnnc3N2)cc1OC (stereo not drawn),-1.68,0.1,91.1*,0.1,93.3*
COc1ccc(S(=O)(=O)NCc2ccc3c(c2)OCO3)cc1C(=O)O,-0.78,1.4,-10.8,1.1,-43.9
CSc1nc(C)c2c(n1)N(c1ccc(C(F)(F)F)cc1)CC2,0.65,0.9,20.6,0.8,9.0
Cc1ccc(NC(=O)Cn2c(=O)n(CCCCC(=O)NCc3ccco3)c(=O)c3ccccc32)cc1,-2.69,0.2,45.7,0.5,82.4*
CC1(C)c2ccccc2N2CCC(=O)NC21/C=C/c1ccco1 (stereo not drawn),-0.1,0.5,86.2*,0.1,51.7*
Cc1cc(S(=O)(=O)N2CCCCCC2)c(Cl)cc1Cl,-0.11,1.9,73.2*,0.3,-89.3
O=C(NC(NCCCN1CCOCC1)(C(F)(F)F)C(F)(F)F)C1CCCCC1,2.17,1,7.2,0.9,1.6
O=C(CN1C(=O)c2cccc3cccc1c23)Nc1ccc2c(c1)OCO2,1.11,0.8,7.2,0.9,15.4
Brc1c(OCCOCCn2cncn2)ccc2ccccc12,-0.33,0.1,99.3*,0,94.9*
CC(Sc1nnc(Cc2cccs2)n1C1CCCCC1)C(=O)NCc1ccco1 (stereo not drawn),-0.53,0.3,43.3,0.6,75.0*
CCc1ccc(-c2cc(C(=O)NN3CCOCC3)c3ccccc3n2)cc1,-0.14,0.5,9.6,0.9,53.8*
COC(=O)C1=C(C(=O)OC)C2(OC1c1ccccc1C)C(=O)c1ccccc1C2=O (stereo not drawn),1.21,nt,nt,nt,nt
CC1(C)NC(C)(C)C(O)(C(N)=O)C1=O (stereo not drawn),0.23,1.2,-3.5,1,-22.0
O=C(N=C1SCC(=O)N1c1ccccc1)c1ccco1,-0.53,0.8,51.0*,0.5,15.7
Cc1ccccc1CN(c1ccc(C(=O)NCCC2=CCCCC2)cc1)S(C)(=O)=O,-1.04,0.9,7.4,0.9,13.4
CC1=NN(C(=O)c2csc(C(C)C)c2)C(O)(C(F)(F)F)C1 (stereo not drawn),-0.4,nt,nt,nt,nt
COC(=O)c1cccc(NS(=O)(=O)c2ccc(OC)c(OC)c2)c1C,0.24,0.6,18.8,0.8,43.3
COc1cc(C)nc2nc(SCc3ccccc3)nn12,0.92,1.3,23.4,0.8,-32.1
COc1ccc(C)cc1S(=O)(=O)N1CCC(C(=O)NCCC2=CCCCC2)CC1,0.08,3.1*,35.5,0.6,-211.5
O=C(c1cc(C2CC2)on1)N1CCN(c2ccc(F)cc2)CC1,nt,0.8,83.4*,0.2,16.2
O=C(O)CCc1ccc(-c2ccc(Cl)cc2)n1CCC(=O)O,1.57,0.7,3.1,1,25.9
CC1=C(C#N)C(Nc2ccc(C)cn2)(C(F)(F)F)C(=O)N1 (stereo not drawn),-1.18,0.6,89.1*,0.1,41.7
COc1ccc(S(=O)(=O)Nc2c(C(=O)O)[nH]c3ccccc23)c(OC)c1,-0.3,0.4,5.7,0.9,60.6*
O=C(Nc1ccc2nc(-c3cccs3)[nH]c2c1)c1cccs1,0.01,0.2,57.1*,0.4,80.9*
SMILES,Pyk2 oligo antag,CYP2C9 act,CYP2C19 inhib,CYP2C19 activ,CYP2C9 inhib
CCOc1ccc(-n2cnnn2)cc1S(=O)(=O)N1CCCCC1,-0.24,1.3,-13.8,1.1,-28.0
Cc1ccc(-c2nnn(CC(=O)N(CC(=O)NCc3ccccc3)c3cccc(C)c3C)n2)o1,-1.28,0.2,41.4,0.6,78.5*
Cc1cc(C)c2c3c(cn2n1)c(=O)n(C)c(=O)n3C,0.92,nt,nt,nt,nt
COc1ccc(C(=O)N2CCN(C(C)=O)CC2)cc1S(=O)(=O)NCc1ccc(Cl)cc1,3.37,1.2,-14.2,1.1,-19.0
COc1cc(OC)cc(C(=O)N[C@H](C(=O)NC23CC4CC(CC(C4)C2)C3)C(C)C)c1,-0.19,0.6,45.8,0.5,44.1
COc1ccc(Cc2nnc(SCC(=O)NC(C)c3ccccc3)o2)cc1 (stereo not drawn),0.31,0.9,26.4,0.7,12.3

# Assay outcomes as filed in PubChem.
